Screens deposited in PubChem BioAssay by several laboratories.
SK-BR-3 tox 24h: SK-BR-3 proliferation inhibitors, primary screen, cell-based, human, 24 h. actives 0.47% (n = 41,000). viability, % at 10 µM. SK-BR-3 viability, CellTiter-Glo ATP luminescence; active compounds read low;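 active means viability at or below the median of all test compounds minus 3 SD, in both replicates if run twice, cut at about 45% in these data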;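 further: 100% = median untreated cell wells and 0% = median positive control drug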
PKA inh: inhibitors of human PKA kinase activity, primary screen, biochemical, ATP-depletion luminescence, Kemptide substrate; PKA Kemptide phosphorylation, Kinase-Glo ATP luminescence; cAMP-dependent protein kinase catalytic subunit alpha (Homo sapiens), P17612; inhibition, % at 6 µM; actives 0.1% (n = 65,000);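 active means inhibition above the screen-wide mean inhibition plus 3 SD, cut at about 21% in these data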
Htt clearance: clearance of mutant huntingtin inclusions, primary screen, imaging, HeLa Exon1htt(103Q)mCFP, confocal imaging. aggregate imaging; zero = plate's median compound well. inhibition, % at 1.5 µM. actives 0.42% (n = 47,000). AID 853, 2007;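 active means inhibition of aggregate fluorescence above about 70%, also judged a hit by eye on the cell image, limit read from the data, passing the limit was not always enough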;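 further: cells exposed to compound for three days before fixation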
MMP13 inh: human MMP13 inhibitors, primary screen, biochemical, FRET peptide cleavage. Collagenase 3 (Homo sapiens), P45452. MMP-13 fTHP FRET cleavage, Mca fluorescence. actives 0.07% (n = 65,000). inhibition, % at 4 µM;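 active means inhibition above the mean of compound-free control plate wells plus 3 SD, cut at about 14% in these data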;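 further: 0% = DMSO wells and 100% = wells with reference MMP-13 inhibitor after basal subtraction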
Hsp90 block: tumor Hsp90 inhibitors, primary screen, cell lysate, fluorescence polarization, NCI-N417 lysate; Heat shock protein HSP 90-alpha (Homo sapiens), P07900; Cy3B-geldanamycin FP displacement; inhibition, % at 30 µM; actives 0.35% (n = 64,000); AID 429, 2006;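 active means inhibition above 50%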;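 further: 0% = tracer plus lysate wells and 100% = tracer alone without lysate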
ROCK2 blocker: inhibitors of human ROCK2 kinase, primary screen, biochemical, high-throughput, luminescence; purified ROCK2, Kinase-Glo ATP depletion luminescence; inhibition, % at 6 µM; actives 0.35% (n = 60,000); AID 604, 2007; Rho-associated protein kinase 2 (Homo sapiens), O75116;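 active means inhibition above the screen-wide mean inhibition plus 3 SD, cut at about 18% in these data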;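 further: plate controls were DMSO wells for no effect and Y-27632 control wells after no-enzyme background subtraction for full effect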
Target sequence (O75116 whole entry, looked up): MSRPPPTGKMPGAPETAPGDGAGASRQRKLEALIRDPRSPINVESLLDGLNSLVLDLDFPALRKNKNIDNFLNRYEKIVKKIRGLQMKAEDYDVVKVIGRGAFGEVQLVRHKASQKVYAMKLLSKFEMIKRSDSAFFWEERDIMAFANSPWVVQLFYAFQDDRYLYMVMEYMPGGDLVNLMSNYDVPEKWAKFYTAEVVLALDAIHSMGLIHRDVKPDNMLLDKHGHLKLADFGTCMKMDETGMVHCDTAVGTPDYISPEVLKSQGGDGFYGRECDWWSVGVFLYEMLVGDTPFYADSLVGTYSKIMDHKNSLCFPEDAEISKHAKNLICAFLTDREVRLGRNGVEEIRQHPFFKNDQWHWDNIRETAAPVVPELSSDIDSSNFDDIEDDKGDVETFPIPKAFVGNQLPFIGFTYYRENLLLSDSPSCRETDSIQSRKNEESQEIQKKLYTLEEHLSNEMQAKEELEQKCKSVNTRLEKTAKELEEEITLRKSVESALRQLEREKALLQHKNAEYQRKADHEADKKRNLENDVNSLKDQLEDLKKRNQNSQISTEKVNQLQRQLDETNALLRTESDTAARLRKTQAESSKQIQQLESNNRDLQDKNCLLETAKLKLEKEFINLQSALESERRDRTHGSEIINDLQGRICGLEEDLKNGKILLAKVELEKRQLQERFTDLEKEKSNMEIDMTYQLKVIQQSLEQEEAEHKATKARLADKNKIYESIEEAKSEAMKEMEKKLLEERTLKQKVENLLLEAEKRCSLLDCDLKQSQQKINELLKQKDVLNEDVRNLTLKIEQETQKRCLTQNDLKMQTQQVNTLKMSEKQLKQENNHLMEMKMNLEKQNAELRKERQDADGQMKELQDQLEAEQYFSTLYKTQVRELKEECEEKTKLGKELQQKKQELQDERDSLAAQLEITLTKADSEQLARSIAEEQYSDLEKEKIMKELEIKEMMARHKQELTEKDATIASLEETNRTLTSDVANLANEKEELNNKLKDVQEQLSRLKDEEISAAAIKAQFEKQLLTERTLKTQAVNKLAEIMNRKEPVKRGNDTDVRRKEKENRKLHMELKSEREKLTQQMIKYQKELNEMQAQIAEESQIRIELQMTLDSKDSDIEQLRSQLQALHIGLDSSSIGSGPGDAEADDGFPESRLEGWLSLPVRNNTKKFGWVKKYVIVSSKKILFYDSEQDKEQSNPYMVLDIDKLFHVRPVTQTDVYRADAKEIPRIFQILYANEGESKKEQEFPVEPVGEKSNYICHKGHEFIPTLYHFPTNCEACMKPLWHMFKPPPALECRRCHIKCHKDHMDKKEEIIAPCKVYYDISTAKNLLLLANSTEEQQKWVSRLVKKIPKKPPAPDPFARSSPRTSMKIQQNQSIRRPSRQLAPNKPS
Numbers without * were called inactive; / = not tested or not shown. In the library only some 0.97% were active in any assay of this set; here they are far more common.

SMILES | SK-BR-3 tox 24h | PKA inh | Htt clearance | MMP13 inh | Hsp90 block | ROCK2 blocker
Cc1ccc(NC(=O)Cn2c(=O)n(CCCCC(=O)NCc3ccco3)c(=O)c3ccccc32)cc1 | 43.3* | 8.2 | / | 4.2 | -6.0 | 3.0
Cc1ccc2nsnc2c1S(=O)(=O)N1CCN(C(=O)C2CCCO2)CC1 (stereo unspecified) | 36.8* | 5.6 | / | 5.3 | -3.1 | -1.9
CCN(CC)CCC(=O)Nc1cc(OC)cc2cccnc12 | / | / | / | / | 6.1 | /
N#CC(c1ccc(O)cc1)N1CCOCC1 (stereo unspecified) | / | / | -80.2 | / | / | /
CN(C(=O)c1cccc(C#N)c1)c1nnc(-c2ccccn2)s1 | / | 11.4 | 10.9 | -19.0 | -0.9 | 0.4
CCOc1ccc(N2CC(C(=O)Nc3ccccc3F)CC2=O)cc1 (stereo unspecified) | / | 7.3 | / | 1.5 | -1.7 | /
CCN(CC)S(=O)(=O)c1ccc(C(=O)OCn2nnc3ccccc3c2=O)cc1 | / | -4.3 | 45.4 | 4.5 | -2.8 | 1.0
CCc1ccc(C(=O)CSc2n[nH]c(-c3ccncc3)n2)cc1 | / | / | 24.6 | / | / | /
C=Cc1c(C)c2cc3[nH]c(cc4nc(cc5nc(cc1[nH]2)C(C)=C5CCC(=O)O)C(CCC(=O)O)=C4C)c(C)c3C=C | / | / | / | / | 139.3* | /
Cc1cccc2cc(=O)[nH]c(C)c12 | 83.8 | 8.3 | / | -0.3 | -2.0 | 18.4*
N#Cc1cccc(NC(=O)CSc2ccccc2)c1 | 89.7 | 11.7 | 44.2 | 2.8 | -3.9 | 18.6*
CCOC(=O)c1sc2nccc(N(C)C)c2c1N=CNOC | / | / | 73.0* | / | / | /
COc1cc(NC(=O)Nc2cccc(C(C)=O)c2)cc(OC)c1OC | 95.0 | 5.4 | 75.2* | -8.3 | -2.1 | 8.4
O=C(CSc1n[nH]c(-c2ccccc2)n1)c1ccc(O)c(O)c1 | 93.5 | -2.1 | / | 1.5 | 76.4* | -1.1
O=C1c2c(O)cc(O)cc2OC(c2ccc(O)c(O)c2)C1O (stereo unspecified) | / | / | / | / | 71.0* | /
CCOc1cc(C)nc(N2CCCC(C(=O)NCc3ccccc3F)C2)n1 (stereo unspecified) | 76.5 | 9.9 | 49.1 | -0.6 | 2.0 | 3.1
Cc1csc2ncc(C(=O)NCc3ccccc3Cl)c(=O)n12 | / | 3.0 | / | -84.0 | -2.8 | 5.3
O=C(NC1CCCC1)c1ccc2nc[nH]c2c1 | 88.3 | 11.0 | -89.1 | 1.8 | -3.0 | 8.1
CCOCCCn1c(C)nc2c(c1=O)c1nc3ccccc3nc1n2CCC1=CCCCC1 | 12.3* | 4.1 | / | -73.0 | -6.3 | 4.4
CCC/C(O)=N\S(=O)(=O)c1ccc(N=NN(C)C)cc1 | / | / | 6.3 | / | / | /
COC(=O)c1ccc2c(c1)SC1=C(CCCC1=O)N2 | 91.9 | 0.2 | -7.6 | -14.6 | 84.6* | 0.7
Cn1nnc2cc(C(=O)NCc3ccc4c(c3)OCO4)ccc21 | 109.0 | -4.8 | -13.5 | 5.0 | -3.2 | -0.9
CCCCn1c2nc3ccccc3nc2c2c(=N)oc(C)nc21 | 91.5 | 9.4 | / | -126.6 | / | /
CC(C)CC(OC(=O)c1cccs1)C(=O)NCc1cccs1 (stereo unspecified) | 92.2 | -0.3 | -14.8 | -5.4 | -3.1 | -1.8
CCOC(=O)c1ccc(NC(=O)C2(c3ccccc3)CCOCC2)cc1 | / | / | 40.3 | / | / | /
SMILES | SK-BR-3 tox 24h | PKA inh | Htt clearance | MMP13 inh | Hsp90 block | ROCK2 blocker
CCOc1cccc(NC(=O)c2ccc(S(=O)(=O)N3CCCC3)cc2)c1 | / | -4.1 | / | -0.3 | 0.1 | 2.3
CCCCc1c(C)nc(N)[nH]c1=O | 76.5 | 7.3 | -37.6 | -1.9 | 2.9 | 18.4*
CN1C2CCC1CC(NC(=O)c1nn(C)c3ccccc13)C2 (stereo unspecified) | / | / | / | / | -1.8 | /
Cc1c(C(=O)Nc2ccc3oc(-c4cccnc4)nc3c2)oc2ccccc12 | 78.3 | -1.0 | -65.1 | -33.3 | -3.6 | 19.9*
COc1cc2c(C(=O)NCc3ccc4c(c3)OCO4)cn(CC(C)C)c(=O)c2cc1OC | 24.7* | -3.0 | 4.7 | 1.1 | -3.4 | 3.8
Cc1ccc(N=C2CCCN2Cc2ccccc2)c(C#N)c1 | / | / | -88.9 | / | / | /
Cc1nc(SCc2nc3ccccc3[nH]2)c2oc3ccccc3c2n1 | 86.7 | -1.5 | -11.4 | -4.0 | 0.6 | 2.1
Nc1ncnc2c1ncn2[C@@H]1O[C@H](CO)[C@H](O)C1O (stereo partly specified) | / | / | / | / | -2.5 | /
Nc1nc(SCC(=O)N2CCCc3ccccc32)[nH]c(=O)c1-c1ccccc1 | 109.2 | 4.7 | 70.0* | -3.8 | -4.3 | 5.1
Cc1c(-c2ccccc2)sc(N)c1C(=O)N1CCOCC1 | / | 7.1 | -24.1 | -16.9 | -5.2 | 5.7
O=C(CCN1C(=O)c2ccccc2C1=O)Nn1cnnc1 | / | 5.2 | / | 1.3 | -3.5 | 6.6
Clc1ccc(OCCN2CCN(c3ncnc4sccc34)CC2)cc1 | / | 36.1* | / | -10.1 | -4.5 | 10.0
COc1cccc(C2C3=C(CCCC3=O)Nc3nc4ccccc4n32)c1OC (stereo unspecified) | 56.3 | 9.7 | / | -35.0 | 1.8 | 7.2
CCN1C(=O)c2cccc3c(NC(=O)c4ccc(S(=O)(=O)N5CCOCC5)cc4)ccc1c23 | 75.5 | -7.9 | 71.7* | 1.2 | -0.4 | -2.1
CCOc1nc(C#N)nc(N2CCCCC2)n1 | 39.0* | 9.2 | / | -8.2 | 0.7 | 3.2
Cc1nc(Cc2nnc(SCc3nc(N)nc(Nc4ccccc4C)n3)o2)cs1 | 36.0* | 0.0 | / | 0.6 | / | /
COc1ccccc1CNC(=O)C1CCCN1S(=O)(=O)c1cccc2cccnc12 (stereo unspecified) | / | -0.7 | -18.9 | -0.8 | -4.5 | 0.7
COCC(C)NC(=O)NC1(C(F)(F)F)Oc2ccc(Cl)cc2O1 (stereo unspecified) | 103.8 | 3.4 | -11.1 | 4.8 | / | /
CN(C)C=Nc1c(Br)cc(Br)c2nonc12 | 133.1 | 4.7 | 90.7* | 8.2 | 52.7* | 1.5
Cn1cnnc1SCC(=O)c1ccc2c(c1)CCCC2 | 107.4 | 4.9 | / | 1.9 | 53.7* | 3.8
N#Cc1c(NC(=O)CSC2=NCCS2)sc2c1CCCC2 | 78.2 | 2.3 | / | -2.0 | -14.5 | -6.8
CC(N)C1CCC(C(=O)Nc2ccncc2)CC1 (stereo unspecified) | / | / | / | / | 1.8 | /
COc1cc2c(cc1OC)C(c1cc3cc4c(cc3[nH]c1=O)OCO4)N(C(=O)C(C)C)CC2 (stereo unspecified) | / | / | 84.4* | / | / | /
O=C(COc1ccccc1)NCCc1cn2ccsc2n1 | / | 8.0 | / | -1.7 | -6.0 | 2.1
CC(=O)c1ccc(OCC(O)COc2ccc(C(C)=O)cc2)cc1 | 96.4 | 17.2 | -11.0 | 3.3 | -4.5 | 18.6*
COCCN1Cc2cccc(C(=O)Nc3ccc4c(c3)OCCO4)c2C1=O | / | -7.4 | 51.0 | 16.6* | -0.1 | -1.3
CC(C)OCCCNC(=O)CCSc1ccc(Cl)cc1 | / | / | 22.3 | / | / | /
Cc1nc(-c2c(-c3ccc(O)cc3O)noc2C(F)(F)F)cs1 | 75.1 | 2.3 | / | -1.6 | 74.2* | -3.4
